Laboratory results: ChEMBL document CHEMBL3988442, “University of Dundee, Small-Polar-MMV Screening Library” (2021)
Among all 48,000 compounds or so, about 13,000 (27%) showed an effect of 50% or more. This is one part of the list.

system: Wolbachia pipientis; assay: Anti-Wolbachia Cell-Based Screen; assay type: functional; design: scale not given: in the data most compounds retested in dose-response had high values; conditions: 5 µM

| Compound | Percent Effect [%] |
| --- | --- |
| Cc1nc(C(C)N(C)Cc2nc(CCC(C)C)no2)c(C)s1 (centres undefined) | 1.881 |
| Cc1nnc(C[C@@H]2COC[C@H]3CN(C(=O)c4ccco4)C[C@@H]23)o1 | -16.71 |
| Cc1ccsc1[C@@H]1CCN(C(=O)CCc2nc3ccccc3[nH]2)C[C@H]1O | -8.794 |
| CCC(=O)N1CCC2(COCc3c(C)nc(N(C)C)nc32)C1 (centres undefined) | 5.169 |
| Cn1c(C2CC2)nc2c1CCN(CCOc1ccc(C#N)cc1)C2 | -1.848 |
| CCOCCCNC(=O)Nc1ccc(F)c(C(N)=O)c1 | 144.9 |
| CC(C)CN1C(=O)CO[C@@H]2CN(C(=O)CC(F)(F)F)C[C@H]21 | -4.787 |
| CCC(C)(NCC(=O)NC(C)C)c1nccs1 (centres undefined) | -10.98 |
| CN1CCc2[nH]nc(C(=O)N3CCCC4(CN(C)C(=O)O4)C3)c2C1 (centres undefined) | 0.3528 |
| Cn1ccnc1CN1CCC2(CC1)COCCN(S(C)(=O)=O)C2.O=C(O)C(F)(F)F | 104.9 |
| O=C(C1CCCO1)N1CCC(c2nc(-c3ccccc3)n[nH]2)CC1 (centres undefined) | -16.11 |
| CN(CC(=O)N1CCCC1c1cnn(C)c1)c1ccc(Cl)cn1 (centres undefined) | 7.888 |
| Cc1nc(O)cc(C2CCCN(C(=O)COCc3ccccc3)C2)n1 (centres undefined) | 12.86 |
| CCN(C)CC1CCN(c2ncc(Br)cn2)C1 (centres undefined) | -2.721 |
| CN1CC2(CCCCN2C(=O)c2ccsc2)CC1=O (centres undefined) | 106.9 |
| CCc1nc(N)nc(NCCC(=O)NC2CCCCC2)c1C | 10.22 |
| COc1cnc(C2(O)CCN(C(=O)c3ccccn3)CC2)c(OC)n1 | 107.9 |
| CC(C)CN1CC(O)CN(C(=O)c2cccc(C(F)(F)F)c2)CC1=O (centres undefined) | 93.47 |
| O=S(=O)(CCCn1cncn1)Cc1cccc(F)c1 | 2.155 |
| O=C(CS(=O)(=O)C1CCCC1)NC1CCCc2cc(OC(F)F)ccc21 (centres undefined) | -7.219 |
| CCc1ccc(C2CCCCCN2C(=O)CNC(=O)C2CC2)o1 (centres undefined) | -5.222 |
| CCCn1nc(C)c(CNC(=O)c2snnc2C)c1C | -13.49 |
| Cc1nc(CN2CCN(C(=O)CCc3ccco3)CC2)cs1 | 84.98 |
| N#CCCN(CC1CCOC1)Cn1ccc(-c2ccsc2)n1 (centres undefined) | -9.852 |
| COc1cccc(CN(C)C(=O)CN2CCN(c3nccs3)CC2)c1 | 7.332 |
| N#Cc1ccc(CN2CCCCC2Cn2cncn2)c(F)c1 (centres undefined) | -2.215 |
| O=C(NCc1ccc(-n2cncn2)nc1)c1ccoc1 | 0.1706 |

| Compound | Percent Effect [%] |
| --- | --- |
| COCCC(=O)NCCCOC1CCCc2ccccc21 (centres undefined) | 3.193 |
| CC(C)c1nnc2n1CCN(C(=O)CN1CCc3sccc3C1)C2 | 4.372 |
| CCn1c2c(ccc1=O)CC(N)CC2 (centres undefined) | -10.57 |
| O=C(Nc1ccccc1C(=O)NCCCN1CCOCC1)c1ccco1 | 10.69 |
| CS(=O)(=O)NCc1cc(-c2cc(F)cc(F)c2)nc(N2CCCC2)n1 | 85.03 |
| Cc1nsc(NC(=O)NC2CCCOC2)n1 (centres undefined) | -39.42 |
| Cc1nc(N2CCC3(CCOC3)C2)c2cc[nH]c2n1 (centres undefined) | 96.01 |
| CCn1cc(CN2CCCN(C(=O)c3ccoc3)CC2)cn1 | 93.78 |
| CN(C)CC1CN(CC(=O)N2CCc3ccccc32)CCO1 (centres undefined) | -2.513 |
| CCC(C)N1CCC(Oc2ccc(C(=O)NCCN(C)C)cc2Cl)CC1 (centres undefined) | 0.8675 |
| COc1cccc2ccc(N3CCC(O)(c4ccc(C)cn4)CC3)nc12 | 110 |
| CNC(=O)c1cccnc1NCc1ccc(Cn2cccn2)cc1 | -20.21 |
| CCc1nc(CN(C)C(=O)c2cc(NC(C)=O)ccc2Cl)no1 | -10.82 |
| Cc1ccc(NC(=O)N2CCC(NC(=O)c3ccc(C)o3)CC2)cc1 | -6.266 |
| CC(C)c1ncc(C(=O)N2CCOCC2CC(=O)c2ccco2)s1 (centres undefined) | 131.2 |
| CN(C(=O)CCc1cccs1)C1CCCN(C2Cc3ccccc3C2)C1 (centres undefined) | -51.14 |
| Cc1ccc(F)cc1S(=O)(=O)Nc1ccc2c(C(=O)O)c[nH]c2c1 | 88.84 |
| CC(C(=O)Nc1ccc(N2CCOCC2)nc1)n1cncn1 (centres undefined) | 104.2 |
| Cc1nc2c(c(NCC(O)c3ccccc3Cl)n1)CCNCC2 (centres undefined) | -5.653 |
| Cc1oc(C)c(C(=O)NCc2cccc(NC(=O)CN(C)C)c2)c1C | 14.93 |
| CCS(=O)(=O)NC[C@]12COC[C@H]1CN(Cc1sccc1C)C2.O=C(O)C(F)(F)F | -13.08 |
| Cc1ccc(F)cc1S(=O)(=O)Nc1cnc(N2CCCC2)nc1 | 3.743 |
| O=C1O[C@@H]2CN(c3ccccn3)C[C@@H]2N1CCCc1ccc(F)cc1 | 2.286 |
| O=C(NCc1ccccn1)NCC(O)c1ccccc1C(F)(F)F (centres undefined) | -3.765 |
| CCc1nnc(CN2CCc3[nH]c(-c4ccc(OC)cc4)nc3C2)o1 | -0.2672 |
| Cc1nn(C)c(C)c1OCC(=O)N1CCC(O)(C(F)(F)F)CC1 | -15.17 |
| COCC(=O)N1CC2=CC(C)(C)COc3ccc(OC)c(c32)C1 | 86.58 |
